Screening results: PubChem BioAssay, The Scripps Research Institute Molecular Screening Center
Sampled rows, rich in hits. Any-hit rate of the full collection: about 4.8%.
hcDAF-12 act – activators of H. contortus DAF-12 nuclear receptor; HEK293 hcDAF-12 lit1-tk-luc reporter, luminescence; 0% DMSO, 100% Δ7-dafachronic acid; activation, % at 6.8 µM; hit rate 1.4% among 370,000;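 active = activation above the mean of all tested compounds plus 3 SD, cut at about 5.5% in these data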
hgDAF12 agonist – agonists of H. glycines DAF-12 nuclear receptor; hit rate 1.8% among 370,000; activation, % at 6.8 µM; AID 687014; HEK293 GAL4-hgDAF12 UAS-luciferase reporter, agonist luminescence; normalized to butyrate control;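 active = activation above a cutoff set at the mean of all screened compounds plus 3 SD, cut at about 10% in these data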
DAX1 inh-1 – blocks DAX1 repression of SF-1 activated StAR promoter; hit rate 1.1% among 370,000; inhibition, % at 6.8 µM; HEK293T StAR-luciferase reporter, SF-1/DAX-1 repression relief;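 active = inhibition above the mean over all tested compounds plus 3 SD, cut at about 3.6% in these data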;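 also: higher inhibition means more luminescence from relief of DAX-1 repression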
ssDAF12 agonist – S. stercoralis DAF-12 activation, primary screen; activation, % at 6.8 µM; HEK293 ssDAF-12/GRIP1 lit1-tk-luc reporter, luminescence; % of 3 µM dafachronic acid response; hit rate 1% among 370,000; AID 652126;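 active = activation above the mean over all tested compounds plus 3 SD, cut at about 0.9% in these data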
DAX1 inh-2 – NR0B1 (DAX1) inhibition; hit rate 0.99% among 340,000; AID 504766; HEK293 Gal4-DAX1 luciferase reporter, luminescence; P51843; inhibition, % at 6.75 µM;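 active = inhibition above the mean over all tested compounds plus 3 SD, cut at about 4.2% in these data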;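 also: inhibition shows as a rise in luminescence from relieved DAX1 repression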
Target sequence (P51843 207-470 limits assumed): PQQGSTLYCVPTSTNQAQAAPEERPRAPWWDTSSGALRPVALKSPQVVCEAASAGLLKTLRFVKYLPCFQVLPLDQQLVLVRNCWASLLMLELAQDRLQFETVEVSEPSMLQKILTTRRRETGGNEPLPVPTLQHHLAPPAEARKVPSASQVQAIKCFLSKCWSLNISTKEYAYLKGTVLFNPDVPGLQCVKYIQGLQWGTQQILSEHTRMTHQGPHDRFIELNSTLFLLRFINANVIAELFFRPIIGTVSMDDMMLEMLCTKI
SMARCA2 act – activators of SMARCA2 function | hit rate 1% among 370,000 | MG213 cells, MMTV-luciferase reporter, dexamethasone, overnight | activation, % at 9.1 µM | AID 652017; in the data active = activation above about 7.8%
DAX1 conf – confirmation of human DAX1 (NR0B1) inhibitors; HEK293T StAR-promoter luciferase reporter, SF-1/DAX-1 repression; inhibition, % at 6.8 µM; hit rate 87% among 2,400; shares compounds with DAX1 inh-1;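 active = inhibition above the average of every tested compound plus 3 SD, cut at about 3.8% in these data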;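 also: active compounds raise luminescence by relieving repression of the StAR reporter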
SF1 AF2mut Luc – counter-screen for DAX1 inhibitors: nonselective inhibitors with SF-1 AF2 mutant; shares compounds with DAX1 inh-1; HEK293 StAR-luciferase, luminescence; inhibition, % at 6.8 µM; hit rate 78% among 2,400; AID 652136;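 active = inhibition above the mean of all tested compounds plus 3 SD, cut at about 3% in these data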
Large screens that a line does not name were inactive (follow-up assays come after a bar, where shown).

COc1ccccc1Cc1c(-c2ccc(C)cc2)nc2c(C)cc(Br)cn12	DAX1 inh-1 5.3 (no result: DAX1 inh-2) | DAX1 conf inactive | SF1 AF2mut Luc inactive
CC(C)C[C@H]1COc2ccc(Cl)cc2S(=O)(=O)N1	none (no result: DAX1 inh-2)
Cc1nnc(NC(=O)c2ccc(-c3ccc(Cl)cc3)o2)s1	none
O=C(NCCc1ccccc1)OCc1cn(Cc2cccc(Cl)c2)nn1	none (no result: DAX1 inh-2)
COc1ccc(-c2nc3c(C)cc(Br)cn3c2Cc2ccccc2C(F)(F)F)cc1OC	none (no result: DAX1 inh-2)
Cc1ccc(NC(=O)C(=O)NCCCN2CCCC2=O)cc1	hgDAF12 agonist 12, DAX1 inh-1 6.5 | DAX1 conf 9.7 | SF1 AF2mut Luc 6.5
Cc1cc(O)c(C(=O)/C=C/c2ccccc2)c(=O)o1	none
CCCCCCSc1ccc(-c2nc3ccccn3c2NCCCC)cc1	none
CCCCC(=O)NC(=S)NNC(=O)CC#N	DAX1 inh-1 4.7 | DAX1 conf inactive | SF1 AF2mut Luc inactive
CCOC(=O)c1ccc(NC(=O)Nc2ccc3c(c2)OCCO3)cc1	none
C[C@@H]1CCN(C2CC2)S(=O)(=O)c2c(cccc2N2CC[C@H](N(C)C)C2)O1	none (no result: DAX1 inh-2)
CCN(c1ccccc1C)S(=O)(=O)c1nnc(NC(=O)c2ccco2)s1	DAX1 inh-1 4.8 | DAX1 conf inactive | SF1 AF2mut Luc inactive
Cc1ccc(OCC(=O)Nc2ccc3c(c2)OCO3)c(C)c1	hgDAF12 agonist 13, DAX1 inh-1 6.5 | DAX1 conf 7.2 | SF1 AF2mut Luc 5.7
Cc1occc1C(=O)N/N=C/c1ccc(OCc2ccccc2)cc1	none
CS(=O)(=O)N[C@@H]1C[C@@H]2O[C@@H](CO)CC[C@@H]2O[C@@H]1CCc1ccc(-c2ccccc2F)cc1	none (no result: DAX1 inh-2)
CC1(C2CC2)NC(=O)N(CC(=O)N2CCN(c3ccccc3)CC2)C1=O (stereo not drawn)	DAX1 inh-1 6.7 | DAX1 conf inactive | SF1 AF2mut Luc inactive
CCc1sc(C(=O)Nc2ccc3c(c2)OCO3)cc1C	hgDAF12 agonist 11, DAX1 inh-1 7.6 | DAX1 conf 9.3 | SF1 AF2mut Luc 6.5
COC(=O)C1=C(C)N(C)C(=NCc2ccccc2C(F)(F)F)NC1c1ccc(C(F)(F)F)cc1 (stereo not drawn)	none (no result: DAX1 inh-2)
COCC(=O)N(c1ccc(C(C)(C)C)cc1)C(C(=O)NC(C)(C)C)c1cccnc1 (stereo not drawn)	none (no result: DAX1 inh-1, DAX1 inh-2, SMARCA2 act)
O=C(CN1CCCCCCC1)N/N=C/c1ccccc1F	none
COc1cccc(NC(=O)NC2CCCCCCC2)c1	DAX1 inh-1 4.8 | DAX1 conf 5.4 | SF1 AF2mut Luc 4.3
COc1ccccc1CCNC(=O)COc1cccc2c1OC(C)(C)C2	DAX1 inh-1 4.6 | DAX1 conf inactive | SF1 AF2mut Luc inactive
Nc1[nH]c(C(=O)c2ccccc2)c(-c2ccccc2[N+](=O)[O-])c1C(=O)NCCc1c[nH]c2ccccc12	none (no result: DAX1 inh-2)
CCSc1nnc(NC(=O)CCN2C(=O)C3CCCCC3C2=O)s1 (stereo not drawn)	DAX1 inh-1 4.8 | DAX1 conf inactive | SF1 AF2mut Luc inactive
COC(=O)C1CN(Cc2ccc(C)cc2)CCS(=O)(=O)N1Cc1cn(Cc2ccc(OC)cc2)nn1 (stereo not drawn)	none (no result: DAX1 inh-2)
O=C(Nc1ccc(F)cc1F)c1ccc2c(=O)n3c(nc2c1)CCC3	hgDAF12 agonist 13, DAX1 inh-1 11 | DAX1 conf 7.9 | SF1 AF2mut Luc 6.5
CC(=O)Nc1ccc(NC(=S)NC(=O)C2CCCC2)cc1	DAX1 inh-1 4.9 | DAX1 conf inactive | SF1 AF2mut Luc inactive
CC(=Nc1ccccc1)C1=C(O)C(Cc2cccc(F)c2)NC1=O (stereo not drawn)	DAX1 inh-1 6.0 | DAX1 conf 25 | SF1 AF2mut Luc inactive
CSc1nc2n(n1)C(c1cccc(F)c1)C(C(=O)Nc1ccc(C)cc1C)=C(C)N2 (stereo not drawn)	none
